TDP1 cell noCPT – qHTS for Inhibitors of human tyrosyl-DNA phosphodiesterase 1 (TDP1): qHTS in cells in absence of CPT. hit rate 15% among 420,000. AID 686978, 2013. DT40 Tdp1-/- hTDP1 cells, no CPT, ATP luminescence, 48 h. Potency, µM (top dose mostly 46.2 µM), for inactives: at the top dose activity change, negative = growth inhibition, most hits filed as inhibitors; note: potency is the fitted concentration of half-maximal effect; % is set by controls: 0 for no effect and ±100 for the full control effect; nearly all actives have a fitted effect of over 55% in size
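Cells were dispensed at 400 per well, compounds added by pin tool, plates incubated ≥48 hr at 37 °C, then CellTiter-Glo added for 30 min at room temperature before luminescence reading. Line: DT40 Tdp1-/- complemented with hTDP1; camptothecin omitted.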
TDP1 cell CPT – growth inhibition of DT40 Tdp1-/-;hTDP1 cells with camptothecin (screen for TDP1 inhibitors); chicken DT40 Tdp1-/-;hTDP1 cells + 20 nM CPT, ATP luminescence, 48 h; Potency, µM (highest dose often 46.2 µM), for the others: at the highest dose activity change, negative = growth inhibition, usual class: inhibitors; hit rate 12% among 420,000; note: potency is the fitted concentration of half-maximal effect; % is set by controls: 0 for no effect and ±100 for the full control effect; nearly all actives have a fitted effect of over 55% in size
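Chicken DT40 Tdp1-/- cells stably complemented with human TDP1 were seeded at 400 cells/well in medium containing 20 nM camptothecin, exposed to pin-transferred compounds, and grown at 37 °C for at least 48 hr. Viability was read as ATP luminescence.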
DRD3 agonist – activates the human D3 dopamine receptor; AID 652048; P35462; D3R DiscoveRx beta-arrestin cells, luminescence, 90 min; hit rate 0.58% among 410,000; max activation, %; in the data active = max activation above about 30%; note: 0% is about no effect
Target sequence (P35462 whole entry, looked up): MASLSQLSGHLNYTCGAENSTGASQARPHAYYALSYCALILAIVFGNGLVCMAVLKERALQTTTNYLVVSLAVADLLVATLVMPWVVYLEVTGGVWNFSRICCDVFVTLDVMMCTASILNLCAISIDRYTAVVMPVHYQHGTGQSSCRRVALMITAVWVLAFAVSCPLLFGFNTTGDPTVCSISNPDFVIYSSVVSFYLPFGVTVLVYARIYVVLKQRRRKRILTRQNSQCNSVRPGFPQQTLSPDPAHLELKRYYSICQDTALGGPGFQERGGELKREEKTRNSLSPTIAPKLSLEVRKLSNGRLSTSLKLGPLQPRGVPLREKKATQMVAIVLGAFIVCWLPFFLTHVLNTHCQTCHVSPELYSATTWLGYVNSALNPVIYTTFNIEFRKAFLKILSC
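Cells at 1500/well, incubated overnight, then treated with pinned compounds (dopamine as control) for 90 min at 37 degrees C. DiscoveRx reagent added for 30 - 60 minutes at room temperature; luminescence read.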
DRD3 antagonist – blocks the human D3 dopamine receptor | max response, negative = inhibition, % | AID 652054 | P35462 | D3R cells, DiscoveRx beta-arrestin luminescence, antagonist mode; stronger effect = lower value | hit rate 2.5% among 360,000; in the data active = max response below about -50%; inconclusive = no clear call, values can overlap the other calls; note: % is set by controls: 0 for no effect and ±100 for the full control effect
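Cells expressing the human receptor were seeded at 1500 cells/well, incubated overnight at 37 degrees C in 5% CO2, then exposed to library compounds with dopamine controls for 90 minutes at 37 degrees C before luminescent detection.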
IL-1B inflam inh – blocks inflammasome-driven IL-1 beta release | hit rate 4.7% among 360,000 | activity change, % at 57.5 µM | THP-1 LPS/ATP IL-1B secretion, AlphaLISA, 16 h; stronger effect = lower value; in the data active = activity change below about -50%; inconclusive = mostly about -30% to -49%; note: % is set by controls: 0 for no effect and ±100 for the full control effect
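THP-1 cells pretreated 1 hr with compounds (up to 57.5 uM final), then stimulated with LPS (250 ng/mL final) plus ATP (1.25 mM final); secreted IL-1B measured by AlphaLISA after 16 hr, decreased signal indicating inhibition.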
ClpP mod – qHTS Assay for Activators of ClpP; ATP-dependent Clp protease proteolytic subunit (Bacillus subtilis (strain 168)), P80244; purified B. subtilis ClpP, FRET peptide cleavage, 20 min; Potency, µM (series often up to 57.5 µM), without a hit: at the top dose activity change, negative = active; hit rate 1.9% among 340,000; AID 651965, 2013; active = well fitted falling curve with a large enough effect; inconclusive = small, poorly fitted or top-dose-only effect; inactive = no such curve, though single readings can be large or run the other way; note: potency is the fitted concentration of half-maximal effect; the source files actives as falling curves though it sought activators and does not explain the sign; nearly all actives have a fitted effect of over 65% in size
Target sequence (P80244 whole entry, looked up): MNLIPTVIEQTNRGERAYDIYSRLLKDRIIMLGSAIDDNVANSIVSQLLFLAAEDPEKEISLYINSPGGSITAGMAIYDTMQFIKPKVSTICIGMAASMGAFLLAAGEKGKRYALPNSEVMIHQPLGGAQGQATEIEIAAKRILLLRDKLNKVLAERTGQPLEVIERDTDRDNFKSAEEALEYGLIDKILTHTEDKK
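FRET quenching reversal measured ClpP activation: 10 microg/mL B. subtilis ClpP at pH 8 with the FRET-FV decapeptide, read at 430 nm after 320 nm excitation. The 20-min minus 0-min signal was scaled between DMSO/no-enzyme wells and ADEP (5.8 microM final).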
Active calls of the source: *; ? = inconclusive; nt = no result shown; [ ] = remark or other dose. Compounds with a hit are over-represented: about 21% of the library has one in this group of screens. Unless noted, calls come from the whole dose curve; as a rule, active = well fitted inhibition curve with a large enough effect; inconclusive = small, poorly fitted or top-dose-only effect; inactive = flat fitted curve, though single readings scatter.

SMILES	TDP1 cell noCPT	TDP1 cell CPT	DRD3 agonist	DRD3 antagonist	IL-1B inflam inh	ClpP mod
Cc1noc(/C=C/N(C)C)c1S(=O)(=O)N(C)Cc1ccc(F)cc1	?	?	-18	24	-3	0%
O=C(O)c1ccccc1C(=O)Nc1nc(-c2ccc3ccccc3c2)cs1	-3%	3%	7	41	1	0%
CC1Cc2cc(S(=O)(=O)N3CCN(c4ccccc4F)CC3)ccc2N1C(=O)C1CCC1 (configuration not stated)	-13%	?	-12	nt	nt	-2%
O=C(NCc1cccc(F)c1)Nc1nnc([C@@H]2C[C@H](O)[C@@H](CO)O2)s1	-2%	8%	9	-17	19	1%
O=C(NCC(c1cccnc1)N1CCN(Cc2ccccc2)CC1)C(=O)Nc1cccc(F)c1 (configuration not stated)	23µM*	26µM*	-15	nt	nt	-11%
O=S1(=O)CC(N2CCCCC2)CN1Cc1cn(Cc2cccc(Cl)c2)nn1 (configuration not stated)	-14%	-11%	5	5	7	0%
CCOc1ccc(NC(=O)CC(c2ccccc2)c2ccc(F)cc2)cc1 (configuration not stated)	15µM*	-15%	-4	-6	5	2%
Cc1cc(C)c(NC(=O)C2CCN(C(=O)N3CC(C)Oc4ccc(Cl)cc43)CC2)c(C)c1 (configuration not stated)	21µM*	?	24	nt	nt	0%
COc1ccc(-c2c(-c3cc(OC)cc(OC)c3)n(C)c3ccc(-c4ccc5cc[nH]c5c4)cc23)cc1	?	?	10	4	-2	4%
O=C(NCC1CCCN(C(=O)c2cccnc2)C1)c1ccc(-c2ccccc2)cc1 (configuration not stated)	23µM*	?	-3	-7	6	nt
COc1ccc(/C=C/C(=O)c2ccc([N+](=O)[O-])o2)cc1OC	1.2µM*	0.58µM*	-29	?	-102*	2%
COc1ccc(CNC(=O)/C(C#N)=C2\N=C(NC(=O)c3cccs3)c3ccccc32)cc1	?	26µM*	-2	-2	-9	-9%
Cc1c(CCNC(=O)Cc2ccc(F)cc2)sc2nc(-c3ccc(F)cc3)nn12	?	?	8	nt	nt	-1%
CCOc1ccc(OCC)c(NC(=O)CCCN2C(=S)NC(C)(C)CC2C)c1 (configuration not stated)	16µM*	16µM*	0	-56*	-10	-1%
CN(C)CCNC(=O)c1ccc(COc2ccc(Cl)cc2Cl)cc1	18µM*	?	-19	-29	-7	0%
CC1CCN(c2ccc(C(=O)O)cc2NS(=O)(=O)c2ccc(Br)cc2)CC1	-14%	1%	-4	-15	1	20µM*
Cc1ccc(CN2C(=O)C(O)(c3c(C)[nH]c4ccccc34)c3ccccc32)cc1 (configuration not stated)	4.6µM*	6.5µM*	6	nt	nt	-3%
Nc1cc(N)nc(SCC(=O)N2CCN(S(=O)(=O)c3ccccc3)CC2)n1	9%	5%	-1	-15	0	1%
O=c1[nH]cc(N=Cc2cc(Cl)cc(Cl)c2O)c(=O)[nH]1	-20%	14%	-7	-67*	-4	-3%
CCCCN(C(=O)c1ccc(-c2ccc([N+](=O)[O-])cc2)o1)c1c(N)n(CCCC)c(=O)[nH]c1=O	16µM*	?	-5	1	12	-2%
CC(=O)Nc1ccnn1C1CCN(C(=O)c2cccc(C)c2C)CC1	4%	-8%	-18	-13	2	0%
Cc1cccc(-c2nc(SCc3cc(=O)c4c(C)cc(C)cc4[nH]3)n[nH]2)c1	?	?	4	nt	nt	-1%
CCN1CCN(Cc2ccc(NC(=O)c3cc(NC(=O)c4nccnc4N)cc(OC)c3)cc2C(F)(F)F)CC1	?	?	-16	11	?	-5%
CC(C)Oc1ccc(C(=O)N(Cc2ccco2)Cc2cccs2)cc1	?	?	0	nt	nt	-1%
Cc1ccc(S(=O)(=O)N(CC(=O)Nc2ccc(Cl)c([N+](=O)[O-])c2)C2CCCCC2)cc1	?	?	-10	0	-3	28µM*
SMILES	TDP1 cell noCPT	TDP1 cell CPT	DRD3 agonist	DRD3 antagonist	IL-1B inflam inh	ClpP mod
Cc1cc(C)c(-c2csc(Cc3nc(-c4cc5ccccc5oc4=O)cs3)n2)cc1C	15µM*	18µM*	6	8	-20	8%
N/C(=N\OC(=O)Cc1ccc([N+](=O)[O-])cc1)c1cccc(Br)c1	2%	26%	6	-17	-82*	0%
CCc1ccc(CNc2ccc3c(c2)ncn3CC)cc1	?	?	7	13	-57*	-17%
CCCN(CC(=O)Nc1cccc(S(N)(=O)=O)c1)CC(=O)Nc1ccc(F)c(F)c1F	11%	-9%	4	0	0	0%
COc1ccc(NC(=O)CSc2nc3c(c(=O)[nH]2)CN(Cc2ccccc2)CC3)cc1Cl	?	?	-15	nt	nt	-6%
CSC1=C(C#N)C(c2sccc2C)CC(=O)N1 (configuration not stated)	-25%	?	-7	5	-76*	nt
COc1ccccc1C(=O)NCC(c1ccc(N(C)C)cc1)N1CCc2ccccc21 (configuration not stated)	16µM*	21µM*	-13	nt	nt	-23%
Cc1ccc(S(=O)(=O)c2cn(CC(=O)Nc3ccc4c(c3)OCO4)c3ccc(F)cc3c2=O)cc1	-30%	-26%	0	nt	nt	-1%
O=c1cc(CSc2nnc(Nc3ccccc3F)s2)nc2sccn12	23µM*	?	-3	-1	-9	nt
COc1ccccc1CN1CCOc2ccc(CN3CCC(Oc4cccnc4)CC3)cc2C1	?	-2%[9.04 µM]	nt	nt	nt	nt
COc1cc(O)c(C)c(O)c1	5%	-2%	nt	nt	nt	nt
O=C(NNC(=S)Nc1cccc(C(F)(F)F)c1)c1ccccc1Cl	18µM*	?	2	6	?	4%
CC(C)(C)c1ccc(C(=O)N/N=C2\C3CN4CCN(C3)CC2(c2ccccc2)C4)cc1	?	?	-2	15	21	22µM*
O=[N+]([O-])c1ccc(/C=N/Nc2nc(-c3ccccc3)c3cc(Br)ccc3n2)o1	21µM*	16µM*	3	14	-22	-2%
CCn1c2ccc(C)cc2c2n[nH]c(=S)nc21	?	-3%	-11	?	4	-8%
Cc1ccc(Cl)cc1Nc1nn2c(=O)c3ccc(C(=O)NC(C)c4ccccc4)cc3nc2s1 (configuration not stated)	3.3µM*	6.5µM*	1	nt	nt	?
CCCCN1/C(=C/c2cccc[n+]2C)Sc2cc(NC(C)=O)ccc21	-14%	-5%	4	-2	8	-4%
